A selection: hits, their analogues and other compounds. The true share with any hit is near 7.7%.
NOMO-1 viab: STK33 inhibitor candidate reducing NOMO-1 cell viability; NOMO-1 AML viability, CellTiter-Glo luminescence, 72 h; inhibition, % (no concentration beside the values); 7.5% of 37,000 active; AID 2330; in the data active means inhibition above about 80%; inconclusive means no clear call, values can overlap the other calls
PD-1 reversal: reversal of PD-1 mediated T-cell inhibition; activation, % (concentration not given with the values); AID 2316; 29,000 tested, under 10 active; primary human CD4 T cells, PD-L1 beads, CellTiter-Glo 96 h; call rule not given here;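 further: 0% = median vehicle wells and 100% = positive control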
Hedgehog inh: Sonic Hedgehog pathway inhibition. Shh-LIGHT2 Gli-luciferase reporter, 30 h. inhibition, % (test concentration not listed). 2.1% of 22,000 active. AID 2313;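 active means mean inhibition across valid replicates above about 65%, limit read from the data; inconclusive means mean under the limit, yet half or more replicates past it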;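 further: pathway switched on by Shh-conditioned medium diluted 1 in 25 in low serum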
The depositor's hits bear a star; u = inconclusive; x = no result shown; ! = not active in a repeat.

SMILES	NOMO-1 viab	PD-1 reversal	Hedgehog inh
CCOC(=O)c1cnc2cc(C(F)(F)F)ccc2c1N(C)Cc1ccccc1	38	-3	u
O=C(CC1NC2CCCCC2NC1=O)Nc1ccc(Cl)cc1 (configuration not stated)	22	2	x
O=C(CCN1C(=O)c2ccccc2C1=O)Nc1ccccc1C(=O)N1CCCC1	24	x	x
Cc1ccc(S(=O)(=O)Nc2ccc3c(c2)CC(=O)N([C@H](C)CO)C[C@@H](C)[C@H](CN(C)Cc2ccccc2)O3)cc1	5	2	23
C[C@H]1CN([C@@H](C)CO)C(=O)Cc2cc(NC(=O)CCCCCC(=O)Nc3ccccc3N)ccc2O[C@@H]1CN(C)CC1CCCCC1	102*	0	x
Cc1noc(C)c1NC(=O)Nc1ccc2c(c1)CC(=O)N([C@@H](C)CO)C[C@H](C)[C@H](CN(C)Cc1ccc(-c3ccccc3)cc1)O2	99*	-4	13
Cc1ccc(-c2nc(SCC(=O)c3ccccc3)n[nH]2)cc1	15	x	x
C[C@@H]1CN([C@H](C)CO)C(=O)c2cc(NS(=O)(=O)c3ccccc3)ccc2O[C@@H]1CN(C)Cc1ccc(Oc2ccccc2)cc1	71	-3	88*
COc1ccc(O)c(-c2cnc(=S)[nH]c2-c2cc(OC)ccc2OC)c1	6	-3	16
O=C(O)c1ccc(Oc2ccccc2)cc1	-10	2	-22
C[C@@H]1CN([C@H](C)CO)C(=O)Cc2cc(NS(C)(=O)=O)ccc2O[C@H]1CN(C)CC1CC1	-6	3	75*
C[C@@H]1CN([C@H](C)CO)C(=O)c2cc(NS(=O)(=O)c3ccccc3)ccc2O[C@H]1CN(C)Cc1ccc(Oc2ccccc2)cc1	73	x	42
CCOC(=O)CSc1nc(Nc2ccc(OC)cc2)c2cnc(N(CC)CC)nc2n1	120*	-5	27
C[C@H](CO)N1C[C@H](C)[C@@H](CN(C)CC2CCCCC2)Oc2c(NC(=O)Nc3ccc(C(F)(F)F)cc3)cccc2C1=O	121*	-5	-73
O=C(COc1ccc(Cl)cc1Cl)Nc1ncccn1	9	x	x
O=C1c2c(O)ccc(O)c2C(=O)c2c(NCCNCCO)ccc(NCCNCCO)c21	120*	x	3
CC(=O)Cc1cc(O)cc2oc(C)cc(=O)c12	-19	-1	-42
C[C@H](CO)N1C[C@H](C)[C@H](CN(C)Cc2ccc(-c3ccccc3)cc2)Oc2ccc(NC(=O)Nc3ccc(C(F)(F)F)cc3)cc2C1=O	92*	-4	x
O=C(CSc1n[nH]c(-c2ccncc2)n1)Nc1ccc(Cl)cc1Cl	-2	2	x
O=C(CC1(O)C(=O)N(Cc2ccccc2)c2ccc(Br)cc21)c1ccco1 (configuration not stated)	114*	-9	x
COc1ccc(CN(C)C[C@@H]2Oc3c(NC(=O)Nc4ccc5c(c4)OCO5)cccc3C(=O)N([C@@H](C)CO)C[C@H]2C)cc1	87*	x	-10
C[C@H](CO)N1C[C@H](C)[C@@H](CN(C)S(=O)(=O)c2ccccc2)Oc2c(NC(=O)c3nc4ccccc4s3)cccc2C1=O	30	0	-16
N#Cc1ccccc1NC(=O)COc1ccccc1[N+](=O)[O-]	-4	0	x
C[C@H](CO)N1C[C@H](C)[C@H](CN(C)S(=O)(=O)c2ccc(F)cc2)Oc2c(NC(=O)C3CC3)cccc2C1=O	-3	1	103*
C[C@H](CO)N1C[C@H](C)[C@H](CN(C)Cc2ccc(-c3ccccc3)cc2)Oc2ccc(NC(=O)Nc3cccc4ccccc34)cc2CC1=O	54	1	x
SMILES	NOMO-1 viab	PD-1 reversal	Hedgehog inh
CC(=O)Nc1ccc(S(=O)(=O)N2CCCCC2C)cc1 (configuration not stated)	11	1	-2
C[C@H]1CN([C@@H](C)CO)C(=O)Cc2cc(NC(=O)C3CCCCC3)ccc2O[C@H]1CN(C)Cc1ccc(Oc2ccccc2)cc1	27	-6	28
O=C(NC1CCCC1)c1c(NC(=O)c2cc(-c3cccnc3)nc3ccccc23)sc2c1CCCC2	8	x	x
C=C1CCC2[C@](C)(CCC[C@]2(C)C(=O)O)[C@H]1CC/C(C)=C/C(=O)O (some centres not stated)	0	1	-8
COc1ccccc1NC(=O)CN1C(=O)C2C3CCC(C3)C2C1=O (configuration not stated)	10	-2	x
CC(N=Cc1c(O)ccc2ccccc12)C12CC3CC(CC(C3)C1)C2 (configuration not stated)	101*	1	u
C[C@@H]1CN([C@H](C)CO)C(=O)c2cc(NC(=O)NC3CCCCC3)ccc2O[C@H]1CN(C)Cc1ccc(Oc2ccccc2)cc1	u	-1	x
Fc1ccc(C(c2ccc(F)cc2)N2CCN(C/C=C/c3ccccc3)CC2)cc1	116*!	-9	4
O=c1cc(-c2ccc(O)c(O)c2)c2c(O[C@@H]3O[C@H](CO)[C@@H](O)[C@H](O)[C@H]3O)cc(O)cc2o1	-10	0	-5
Cc1ccc2nc(SCc3nc4ccccc4n3C)[nH]c2c1	6	0	x
Cc1ccc(S(=O)(=O)N(C)C[C@H]2Oc3c(NC(=O)Nc4ccc(C(F)(F)F)cc4)cccc3C(=O)N([C@@H](C)CO)C[C@@H]2C)cc1	63	-1	-29
C[C@@H]1CN([C@@H](C)CO)C(=O)c2cc(NC(=O)NC3CCCCC3)ccc2O[C@@H]1CN(C)Cc1ccc(Oc2ccccc2)cc1	120*	-5	50
Cc1cc(C)c(CN(C)C)c(O)c1	15	0	0
C[C@@H]1CN([C@H](C)CO)C(=O)c2cccc(NC(=O)C3CCOCC3)c2O[C@H]1CN(C)Cc1ccc(Cl)c(Cl)c1	30	-4	70*
COC(=O)C[C@H]1C(C)(C)C2(Cl)O[C@@]34CC2C(=O)[C@]1(C)C3CC[C@]1(C)C4=CC(=O)O[C@H]1c1ccoc1 (some centres not stated)	101*	x	8
C[C@H](CCC(=O)O)[C@H]1CCC2[C@@H]3CC[C@@H]4C[C@H](O)CC[C@]4(C)C3C=C[C@@]21C (some centres not stated)	22	0	-2
COc1ccc2c(c1)OCC(Cc1ccc(OC)c(OC)c1)C2=O (configuration not stated)	-3	x	3
CC(C)[C@H](NC(=O)[C@H](C)N(C)C)C(=O)N1CC[C@@H]2Oc3ccc(cc3)/C=C\NC(=O)[C@H](Cc3ccccc3)NC(=O)C21 (some centres not stated)	11	1	4
C[C@@H]1CCCCO[C@@H](CN(C)Cc2ccc(C(F)(F)F)cc2)[C@@H](C)CN([C@H](C)CO)C(=O)c2cc(NS(=O)(=O)c3ccc(Cl)cc3)ccc2O1	111*	-8	-1
C[C@@H]1CCCCO[C@@H](CN(C)Cc2ccc(C(F)(F)F)cc2)[C@@H](C)CN([C@H](C)CO)C(=O)c2cc(NS(=O)(=O)c3cccs3)ccc2O1	110*	-13	u
NC(=O)CSc1nc2sc3c(c2c(=O)n1Cc1ccccc1)CCCC3	19	x	x
NC(=O)CSc1nnc(SCc2cccc3ccccc23)s1	11	1	x
CC(C)=CCc1c(O)cc(O)c2c1OC(c1ccc(O)c(O)c1)CC2=O (configuration not stated)	x	x	33
COC(=O)c1ccccc1NC(=O)C(C)(C)Oc1ccc(Cl)cc1	-6	-2	x
c1csc(-c2nnc(CSc3cccc4cccnc34)o2)c1	112*	-6	x

High-throughput results from PubChem.
